Results reported in the supplement of paper PMC10849652.
The full data set covers some 8,800 targets. This sample favours those with a hit. About 0.5% of all pairs of compound and target were hits.

Compound: CS(=O)(=O)CCNCc1ccc(-c2ccc3ncnc(Nc4ccc(OCc5cccc(F)c5)c(Cl)c4)c3c2)o1 [lapatinib]
Assay: log2 fold change, soluble protein after heating vs DMSO (PISA); higher = thermal stabilisation; K562 lysate, 10 uM; active = over 0.2 and 3.5 SD of the protein, either way, in both replicates (recomputed)
Method in brief: (§1)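 Following dounce homogenisation of K562 pellets in PBS pH 7.4 with 1 mM MgCl2, crude extract at 1 mg/mL protein was incubated for 30 min with 10 μM compound. Aliquots were then heated for 3 min over 48°C-58°C and pooled, NP-40 was added to 0.5% at 4°C, and soluble protein was recovered as the supernatant at 21,000xg for 90 min. Channel-sum-equalised TMTpro 16plex LC-MS/MS quantified this protein. Each value, from duplicates, is a log-two fold change in thermal stability relative to solvent controls.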

Sequence of UniProt Q8TBZ3 (Q8TBZ3 whole entry, looked up): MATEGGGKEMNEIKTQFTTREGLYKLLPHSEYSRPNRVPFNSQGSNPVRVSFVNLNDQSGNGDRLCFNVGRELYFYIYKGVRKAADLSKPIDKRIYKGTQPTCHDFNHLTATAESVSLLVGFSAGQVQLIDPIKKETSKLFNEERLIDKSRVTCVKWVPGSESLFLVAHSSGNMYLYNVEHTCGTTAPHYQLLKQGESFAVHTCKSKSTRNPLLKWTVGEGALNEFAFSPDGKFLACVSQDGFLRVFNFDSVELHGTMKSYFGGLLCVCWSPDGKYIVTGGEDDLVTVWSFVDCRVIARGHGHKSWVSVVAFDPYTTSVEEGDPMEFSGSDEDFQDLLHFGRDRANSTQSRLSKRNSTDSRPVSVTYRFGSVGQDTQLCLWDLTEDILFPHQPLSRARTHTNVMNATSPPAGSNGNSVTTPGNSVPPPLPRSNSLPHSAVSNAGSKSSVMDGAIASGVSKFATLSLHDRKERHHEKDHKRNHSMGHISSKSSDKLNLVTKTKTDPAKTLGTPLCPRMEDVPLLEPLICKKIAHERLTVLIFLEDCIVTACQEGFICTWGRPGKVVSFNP
Sequence of UniProt Q96QU8 (Q96QU8 whole entry, looked up): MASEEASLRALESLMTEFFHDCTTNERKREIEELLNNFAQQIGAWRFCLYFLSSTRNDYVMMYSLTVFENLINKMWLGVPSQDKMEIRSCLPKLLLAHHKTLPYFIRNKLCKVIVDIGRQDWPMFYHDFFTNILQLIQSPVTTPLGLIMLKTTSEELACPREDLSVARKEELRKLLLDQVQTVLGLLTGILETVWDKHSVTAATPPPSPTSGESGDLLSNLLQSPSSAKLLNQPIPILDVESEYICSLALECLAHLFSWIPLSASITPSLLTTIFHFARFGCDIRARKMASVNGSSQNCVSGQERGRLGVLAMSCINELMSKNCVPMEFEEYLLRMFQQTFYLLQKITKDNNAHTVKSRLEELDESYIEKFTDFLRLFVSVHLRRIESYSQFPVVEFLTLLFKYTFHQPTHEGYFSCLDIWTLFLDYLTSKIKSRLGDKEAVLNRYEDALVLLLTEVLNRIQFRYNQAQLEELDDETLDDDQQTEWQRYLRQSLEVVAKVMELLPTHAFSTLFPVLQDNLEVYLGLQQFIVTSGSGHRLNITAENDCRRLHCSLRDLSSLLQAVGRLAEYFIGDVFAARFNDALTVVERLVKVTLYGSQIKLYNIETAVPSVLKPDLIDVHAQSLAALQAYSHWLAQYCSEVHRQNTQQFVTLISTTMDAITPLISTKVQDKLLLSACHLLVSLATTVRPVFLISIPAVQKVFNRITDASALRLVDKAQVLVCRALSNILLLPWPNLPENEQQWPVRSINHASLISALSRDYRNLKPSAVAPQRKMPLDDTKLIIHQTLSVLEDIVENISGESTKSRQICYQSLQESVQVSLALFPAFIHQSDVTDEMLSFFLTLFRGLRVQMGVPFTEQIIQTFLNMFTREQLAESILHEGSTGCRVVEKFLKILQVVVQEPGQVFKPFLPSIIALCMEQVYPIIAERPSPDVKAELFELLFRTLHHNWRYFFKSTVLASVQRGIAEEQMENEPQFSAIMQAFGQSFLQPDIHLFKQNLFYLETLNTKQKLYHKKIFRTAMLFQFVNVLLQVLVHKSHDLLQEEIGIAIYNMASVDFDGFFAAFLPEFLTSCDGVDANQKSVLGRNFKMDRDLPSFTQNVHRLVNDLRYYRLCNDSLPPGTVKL
Sequence of UniProt Q86WB0 (Q86WB0 whole entry, looked up): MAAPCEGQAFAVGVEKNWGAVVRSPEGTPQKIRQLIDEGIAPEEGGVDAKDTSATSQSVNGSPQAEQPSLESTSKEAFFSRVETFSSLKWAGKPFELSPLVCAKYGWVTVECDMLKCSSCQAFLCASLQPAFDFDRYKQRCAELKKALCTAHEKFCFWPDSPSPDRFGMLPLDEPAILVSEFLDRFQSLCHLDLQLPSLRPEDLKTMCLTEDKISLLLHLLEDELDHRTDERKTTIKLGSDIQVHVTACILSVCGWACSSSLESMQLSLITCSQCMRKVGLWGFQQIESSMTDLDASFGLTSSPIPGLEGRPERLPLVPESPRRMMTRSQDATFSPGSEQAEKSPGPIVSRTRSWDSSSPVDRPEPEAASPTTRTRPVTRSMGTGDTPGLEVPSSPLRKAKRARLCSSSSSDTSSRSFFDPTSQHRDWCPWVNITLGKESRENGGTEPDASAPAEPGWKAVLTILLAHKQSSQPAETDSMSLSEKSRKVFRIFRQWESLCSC
Sequence of UniProt Q96S55 (Q96S55 whole entry, looked up): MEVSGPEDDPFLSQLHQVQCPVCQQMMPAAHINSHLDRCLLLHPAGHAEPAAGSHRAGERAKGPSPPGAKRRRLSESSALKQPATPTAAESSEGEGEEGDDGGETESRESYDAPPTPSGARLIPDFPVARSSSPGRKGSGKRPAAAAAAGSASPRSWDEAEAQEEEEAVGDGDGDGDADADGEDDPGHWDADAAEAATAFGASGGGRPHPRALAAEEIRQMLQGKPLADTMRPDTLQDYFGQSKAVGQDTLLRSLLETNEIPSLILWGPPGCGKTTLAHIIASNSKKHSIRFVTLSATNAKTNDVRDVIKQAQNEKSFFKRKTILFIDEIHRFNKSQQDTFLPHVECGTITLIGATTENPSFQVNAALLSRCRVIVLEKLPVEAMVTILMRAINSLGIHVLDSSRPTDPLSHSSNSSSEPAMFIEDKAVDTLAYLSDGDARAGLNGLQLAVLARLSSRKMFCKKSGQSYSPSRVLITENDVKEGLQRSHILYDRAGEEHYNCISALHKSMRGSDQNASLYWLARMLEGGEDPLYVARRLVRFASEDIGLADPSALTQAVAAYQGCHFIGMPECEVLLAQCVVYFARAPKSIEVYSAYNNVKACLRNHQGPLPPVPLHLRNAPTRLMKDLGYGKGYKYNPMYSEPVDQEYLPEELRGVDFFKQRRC
Sequence of UniProt O95619 (O95619 whole entry, looked up): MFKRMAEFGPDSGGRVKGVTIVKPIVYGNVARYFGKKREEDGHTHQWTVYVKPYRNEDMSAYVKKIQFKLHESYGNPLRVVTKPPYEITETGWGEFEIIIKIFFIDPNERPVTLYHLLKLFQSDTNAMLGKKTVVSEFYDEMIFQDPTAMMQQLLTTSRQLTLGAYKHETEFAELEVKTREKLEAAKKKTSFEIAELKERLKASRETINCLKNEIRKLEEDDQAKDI
Sequence of UniProt O43379 (O43379 whole entry, looked up): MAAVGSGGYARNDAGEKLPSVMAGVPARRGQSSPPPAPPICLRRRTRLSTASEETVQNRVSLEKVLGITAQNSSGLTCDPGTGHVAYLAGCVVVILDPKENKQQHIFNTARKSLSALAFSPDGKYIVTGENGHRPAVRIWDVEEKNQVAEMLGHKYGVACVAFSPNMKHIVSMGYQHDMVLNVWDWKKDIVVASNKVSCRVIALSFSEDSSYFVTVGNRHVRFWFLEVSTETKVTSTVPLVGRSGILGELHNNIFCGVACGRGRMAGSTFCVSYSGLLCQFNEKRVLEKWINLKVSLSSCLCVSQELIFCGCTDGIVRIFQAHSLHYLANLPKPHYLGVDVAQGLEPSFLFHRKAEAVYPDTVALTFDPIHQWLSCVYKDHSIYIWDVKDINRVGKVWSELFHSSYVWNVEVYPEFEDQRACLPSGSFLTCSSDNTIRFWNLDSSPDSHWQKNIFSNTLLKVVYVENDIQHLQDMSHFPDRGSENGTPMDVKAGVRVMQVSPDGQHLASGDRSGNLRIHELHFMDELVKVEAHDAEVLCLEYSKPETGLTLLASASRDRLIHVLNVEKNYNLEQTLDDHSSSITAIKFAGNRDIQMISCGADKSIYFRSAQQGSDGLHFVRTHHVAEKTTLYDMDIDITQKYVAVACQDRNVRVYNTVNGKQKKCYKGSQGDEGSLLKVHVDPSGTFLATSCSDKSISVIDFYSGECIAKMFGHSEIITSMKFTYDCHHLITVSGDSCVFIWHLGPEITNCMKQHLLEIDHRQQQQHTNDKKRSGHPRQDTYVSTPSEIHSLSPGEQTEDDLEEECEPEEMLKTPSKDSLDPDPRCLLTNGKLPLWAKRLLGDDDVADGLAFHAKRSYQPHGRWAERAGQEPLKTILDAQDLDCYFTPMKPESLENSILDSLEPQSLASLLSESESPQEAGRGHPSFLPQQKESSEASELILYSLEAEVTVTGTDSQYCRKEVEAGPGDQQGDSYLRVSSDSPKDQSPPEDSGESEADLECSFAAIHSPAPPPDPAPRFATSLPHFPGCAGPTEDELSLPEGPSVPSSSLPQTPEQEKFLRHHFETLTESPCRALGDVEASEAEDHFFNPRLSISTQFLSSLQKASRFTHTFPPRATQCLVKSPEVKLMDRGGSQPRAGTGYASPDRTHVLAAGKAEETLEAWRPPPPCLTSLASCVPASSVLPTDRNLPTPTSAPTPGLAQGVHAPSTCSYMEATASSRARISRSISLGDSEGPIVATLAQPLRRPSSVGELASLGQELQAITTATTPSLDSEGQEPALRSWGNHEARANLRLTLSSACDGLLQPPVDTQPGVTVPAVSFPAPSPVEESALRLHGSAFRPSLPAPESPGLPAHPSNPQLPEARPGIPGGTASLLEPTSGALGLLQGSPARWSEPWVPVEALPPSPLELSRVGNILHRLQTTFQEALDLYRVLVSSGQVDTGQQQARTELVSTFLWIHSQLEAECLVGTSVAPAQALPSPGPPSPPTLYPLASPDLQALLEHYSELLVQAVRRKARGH
Sequence of UniProt P22695 (P22695 whole entry, looked up): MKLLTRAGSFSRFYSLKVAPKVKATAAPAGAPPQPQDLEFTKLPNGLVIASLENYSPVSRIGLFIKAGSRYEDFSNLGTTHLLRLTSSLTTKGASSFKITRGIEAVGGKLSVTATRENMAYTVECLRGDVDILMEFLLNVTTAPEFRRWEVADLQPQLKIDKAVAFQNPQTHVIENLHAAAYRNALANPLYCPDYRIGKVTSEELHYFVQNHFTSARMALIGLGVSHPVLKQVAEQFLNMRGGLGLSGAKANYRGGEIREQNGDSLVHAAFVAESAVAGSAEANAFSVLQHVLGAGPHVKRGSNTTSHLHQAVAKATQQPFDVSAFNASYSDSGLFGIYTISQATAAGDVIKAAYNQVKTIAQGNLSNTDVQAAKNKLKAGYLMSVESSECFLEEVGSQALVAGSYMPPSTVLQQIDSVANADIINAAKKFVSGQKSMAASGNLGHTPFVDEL

| Target | log2 fold change |
| --- | --- |
| YES1 (UniProt P07947) | 0 (inactive) |
| XAB2 (UniProt Q9HCS7) | -0.02 (inactive) |
| VCPIP1 (UniProt Q96JH7) | -0.061 (inactive) |
| ZC3H13 (UniProt Q5T200) | -0.013 (inactive) |
| ZNF609 (UniProt O15014) | 0.023 (inactive) |
| ZC3H11A (UniProt O75152) | -0.09 (inactive) |
| VPS28 (UniProt Q9UK41) | 0.038 (inactive) |
| ZMYM4 (UniProt Q5VZL5) | -0.022 (inactive) |
| ZNF217 (UniProt O75362) | -0.02 (inactive) |
| YDJC (UniProt A8MPS7) | -0.003 (inactive) |
| XPNPEP1 isoform 3 (UniProt Q9NQW7) | -0.017 (inactive) |
| USP9X (UniProt Q93008) | -0.031 (inactive) |
| UQCRC2 (UniProt P22695) | -0.04 (inactive) |
| WRB (UniProt O00258) | -0.067 (inactive) |
| ZBTB33 (UniProt Q86T24) | 0.047 (inactive) |
| WDR62 isoform 4 (UniProt O43379) | -0.025 (inactive) |

| Target | log2 fold change |
| --- | --- |
| XPO6 (UniProt Q96QU8) | -0.012 (inactive) |
| VPS35L (UniProt Q7Z3J2) | -0.016 (inactive) |
| YEATS4 (UniProt O95619) | 0.023 (inactive) |
| YWHAQ (UniProt P27348) | 0.001 (inactive) |
| VRK1 (UniProt Q99986) | -0.005 (inactive) |
| ZC3HC1 (UniProt Q86WB0) | 0.042 (inactive) |
| USP3 (UniProt Q9Y6I4) | -0.016 (inactive) |
| VPS11 (UniProt Q9H270) | -0.025 (inactive) |
| VPS16 (UniProt Q9H269) | -0.014 (inactive) |
| WDR20 isoform 7 (UniProt Q8TBZ3) | 0.015 (inactive) |
| VAV3 isoform 4 (UniProt Q9UKW4) | -0.167 (inactive) |
| WRNIP1 (UniProt Q96S55) | -0.021 (inactive) |
| UNC13D (UniProt Q70J99) | -0.032 (inactive) |
| VARS (UniProt P26640) | -0.017 (inactive) |
| UTP18 (UniProt Q9Y5J1) | 0.032 (inactive) |

Compound: CS(=O)(=O)N1CCN(Cc2cc3nc(-c4cccc5[nH]ncc45)nc(N4CCOCC4)c3s2)CC1 [pictilisib]
Assay: as above
Method in brief: as §1

| Target | log2 fold change |
| --- | --- |
| YES1 (UniProt P07947) | -0.063 (inactive) |
| XAB2 (UniProt Q9HCS7) | -0.051 (inactive) |
| VCPIP1 (UniProt Q96JH7) | -0.053 (inactive) |
| ZC3H13 (UniProt Q5T200) | -0.022 (inactive) |
| ZNF609 (UniProt O15014) | -0.054 (inactive) |
| ZC3H11A (UniProt O75152) | -0.046 (inactive) |
| VPS28 (UniProt Q9UK41) | -0.005 (inactive) |
| ZMYM4 (UniProt Q5VZL5) | 0.037 (inactive) |
| ZNF217 (UniProt O75362) | 0.059 (inactive) |
| YDJC (UniProt A8MPS7) | -0.016 (inactive) |
| XPNPEP1 isoform 3 (UniProt Q9NQW7) | -0.02 (inactive) |
| USP9X (UniProt Q93008) | -0.027 (inactive) |
| UQCRC2 (UniProt P22695) | -0.008 (inactive) |
| WRB (UniProt O00258) | -0.118 (inactive) |
| ZBTB33 (UniProt Q86T24) | 0.149 (inactive) |
| WDR62 isoform 4 (UniProt O43379) | 0.028 (inactive) |

| Target | log2 fold change |
| --- | --- |
| XPO6 (UniProt Q96QU8) | -0.069 (inactive) |
| VPS35L (UniProt Q7Z3J2) | -0.003 (inactive) |
| YEATS4 (UniProt O95619) | 0.026 (inactive) |
| YWHAQ (UniProt P27348) | 0.038 (inactive) |
| VRK1 (UniProt Q99986) | 0.002 (inactive) |
| ZC3HC1 (UniProt Q86WB0) | 0.001 (inactive) |
| USP3 (UniProt Q9Y6I4) | 0.001 (inactive) |
| VPS11 (UniProt Q9H270) | -0.027 (inactive) |
| VPS16 (UniProt Q9H269) | 0.005 (inactive) |
| WDR20 isoform 7 (UniProt Q8TBZ3) | -0.006 (inactive) |
| VAV3 isoform 4 (UniProt Q9UKW4) | -0.057 (inactive) |
| WRNIP1 (UniProt Q96S55) | -0.043 (inactive) |
| UNC13D (UniProt Q70J99) | -0.032 (inactive) |
| VARS (UniProt P26640) | -0.027 (inactive) |
| UTP18 (UniProt Q9Y5J1) | 0.125 (inactive) |

Compound: C[C@@H](Oc1cc(-c2cnn(C3CCNCC3)c2)cnc1N)c1c(Cl)ccc(F)c1Cl [crizotinib]
Assay: as above
Method in brief: as §1

| Target | log2 fold change |
| --- | --- |
| YES1 (UniProt P07947) | -0.128 (inactive) |
| XAB2 (UniProt Q9HCS7) | -0.096 (inactive) |
| VCPIP1 (UniProt Q96JH7) | -0.052 (inactive) |
| ZC3H13 (UniProt Q5T200) | -0.057 (inactive) |
| ZNF609 (UniProt O15014) | 0.026 (inactive) |
| ZC3H11A (UniProt O75152) | -0.071 (inactive) |
| VPS28 (UniProt Q9UK41) | 0.051 (inactive) |
| ZMYM4 (UniProt Q5VZL5) | -0.009 (inactive) |
| ZNF217 (UniProt O75362) | -0.025 (inactive) |
| YDJC (UniProt A8MPS7) | 0.022 (inactive) |
| XPNPEP1 isoform 3 (UniProt Q9NQW7) | -0.008 (inactive) |
| USP9X (UniProt Q93008) | -0.058 (inactive) |
| UQCRC2 (UniProt P22695) | 0.019 (inactive) |
| WRB (UniProt O00258) | 0.034 (inactive) |
| ZBTB33 (UniProt Q86T24) | -0.111 (inactive) |
| WDR62 isoform 4 (UniProt O43379) | -0.048 (inactive) |

| Target | log2 fold change |
| --- | --- |
| XPO6 (UniProt Q96QU8) | -0.086 (inactive) |
| VPS35L (UniProt Q7Z3J2) | -0.028 (inactive) |
| YEATS4 (UniProt O95619) | 0.02 (inactive) |
| YWHAQ (UniProt P27348) | 0.07 (inactive) |
| VRK1 (UniProt Q99986) | -0.023 (inactive) |
| ZC3HC1 (UniProt Q86WB0) | 0.023 (inactive) |
| USP3 (UniProt Q9Y6I4) | -0.033 (inactive) |
| VPS11 (UniProt Q9H270) | -0.029 (inactive) |
| VPS16 (UniProt Q9H269) | -0.08 (inactive) |
| WDR20 isoform 7 (UniProt Q8TBZ3) | -0.069 (inactive) |
| VAV3 isoform 4 (UniProt Q9UKW4) | -0.217 (inactive) |
| WRNIP1 (UniProt Q96S55) | 0 (inactive) |
| UNC13D (UniProt Q70J99) | -0.038 (inactive) |
| VARS (UniProt P26640) | -0.068 (inactive) |
| UTP18 (UniProt Q9Y5J1) | -0.05 (inactive) |
